GLS inh = inhibitors of human glutaminase (GLS); 410,000 tested, 0.21% active; GLS enzymatic activity, qHTS titration; AID 624170; Potency, µM (series often up to 45.5 µM), for the others: at the top dose activity change, negative = inhibition, hits mostly inhibitors; O94925; note: % is set by controls: 0 for no effect and ±100 for the full control effect
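Glutamate formation by hKGA was monitored fluorometrically using coupled glutamate oxidase, HRP and Amplex Red. Substrate was added as 1 mM L-glutamine solution; incubation was 30 min at RT after an initial read.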
HP1b binding inh = inhibitors of HP1-beta chromodomain binding to methylated histone tails; P83916; AlphaScreen HP1-beta / biotin-H3K9me3 peptide binding; Potency, µM (highest dose often 114 µM), without a hit: at the highest dose activity change, negative = inhibition, usual class: inhibitors; 390,000 tested, 0.56% active; AID 540317; note: nearly all actives have a fitted effect of over 70% in size
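HP1-beta protein (50 nM final) preincubated 30 min at room temperature with biotinylated H3(1-18)K9me3 peptide (50 nM) in PBS pH 7.4, 0.01% Tween-20, then compound added for 30 min. AlphaScreen streptavidin donor/nickel chelate acceptor beads (10 ug/mL final), 30 min dark, luminescence read.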
BAZ2B inh = BAZ2B (human) inhibition. 360,000 tested, 4.4% active. Q9UIF8. AlphaScreen BAZ2B-H3K14Ac peptide displacement. Potency, µM (highest dose often 114 µM), for the others: at the highest dose activity change, negative = inhibition, actives largely listed as inhibitors; note: % is set by controls: 0 for no effect and ±100 for the full control effect; nearly all actives have a fitted effect of over 60% in size
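AlphaScreen displacement of biotin-H3(5-23)K14Ac peptide (50 nM final) from BAZ2B (50 nM final) in PBS pH 7.4, 0.01% Tween-20; complex preformed 30 min RT, then compounds (top 110 uM) 30 min RT, beads 20 min dark.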
JMJD2A Tudor inh = inhibitors of human JMJD2A Tudor domain. AlphaScreen JMJD2A-Tudor / H3K4me3 peptide binding. O75164. 390,000 tested, 4.4% active. Potency, µM (doses to about 114 µM), for inactives: at the top dose activity change, negative = inhibition, usual class: inhibitors; note: % is set by controls: 0 for no effect and ±100 for the full control effect; nearly all actives have a fitted effect of over 50% in size
G9a inh = blocks human histone lysine methyltransferase G9a. Q96KQ7. G9a H3K9 monomethylation, AlphaScreen, 2 h. Potency, µM (highest dose often 102 µM), without a hit: top-dose activity, negative = inhibition, usual class: inhibitors. 350,000 tested, 8.8% active. AID 504332; note: % is set by controls: 0 for no effect and ±100 for the full control effect; nearly all actives have a fitted effect of over 75% in size
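G9a (20 nM) was preincubated 15 min with compound, then reacted 2 h at room temperature with 500 nM biotin-H3K9 peptide and 20 µM SAM. Monomethyl-H3K9 detected by AlphaScreen using anti-H3K9me1 antibody.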
An asterisk follows results filed as active; ? = inconclusive; . = no result shown; ! = a repeat was not active; [ ] = remark or other dose. Hits are enriched below; roughly 10% of the tested compounds scored in any of these assays. Calls come from the whole dose curve; as a rule, active = well fitted curve in the direction sought with a large enough effect; inconclusive = small, poorly fitted or top-dose-only effect, or another doubt; inactive = no such curve, though single readings can be large; an effect the other way counts as inactive or inconclusive. Potency is the fitted concentration of half-maximal effect.

SMILES | GLS inh | HP1b binding inh | BAZ2B inh | JMJD2A Tudor inh | G9a inh
N#Cc1ccccc1S(=O)(=O)Nc1ccc2c(c1)C(=O)OC2 | -6.5% | 40.7% | -2.6% | -9.3% | -46.0%
CCCCN(C)CCCNC(=O)C1CCN(S(=O)(=O)CCC)CC1 | -14.2% | 23.4% | 0.7% | -18.3% | -16.8%[59 µM]
Cc1cc(O)c(C(C)C)cc1NC(=O)Nc1cc(Cl)ccc1Cl | 2.2% | ? | . | 44.7µM* | .
CCN1CCN(c2ccc(S(=O)(=O)N3CCOCC3)cc2NC(=O)c2cc(F)c(F)c(F)c2F)CC1 | -0.1% | . | . | . | .
Cc1sc(NC(=O)C2CCCO2)c(C(N)=O)c1C (centres undefined) | -0.1% | ? | -3.8% | ? | 7.94µM*
Cc1cc(C(=O)Nc2ccc3c(c2)OCCO3)c(C)o1 | -2.9% | -24.6% | -7.8% | -26.0%[57.1 µM] | ?
Cc1ccc(/C=N/NC(=O)c2cccnc2)o1 | -4.1% | 38.6% | -18.2% | -16.1% | -3.6%
O=C(O)c1ccc2c(c1)C(=O)N(Cc1ccco1)C2=O | 36.1% | -19.0% | -23.1% | ? | 56.2µM*
Oc1cc(O)cc(/C=C/c2ccc(O)c(O)c2)c1 | ? | 15.8µM* | ? | 44.7µM* | 0.67µM*
CCOC(=O)C1=C[C@@H](C(C)(C)C)N(S(=O)(=O)c2ccc(C)cc2)[C@H]1c1ccc(Cl)c(Cl)c1 | -8.2% | . | . | . | .
CC(C)c1nc(Cl)c(C#N)c2c1CSC(C)(C)C2 | 7.1% | 15.3% | 3.2% | 6.7% | -4.9%
C=CCNC(=S)/N=c1/ccccn1CC | -15.1% | 11.2% | -6.5% | 1.1% | ?
Cc1ccc(/C=N\NC(=O)c2cncc(Br)c2)o1 | -2.0% | 29.5% | -4.0% | -13.7% | 50.1µM*
CC1CC(C)(C)CC2(C1)NC(=S)N(c1ccccc1)N2 (centres undefined) | 12.1% | 40.0% | -9.7% | -20.8% | 28.2µM*
Cc1nc(SCc2cc(=O)c3cccc(F)c3[nH]2)n[nH]1 | -2.1% | 32.2%[57 µM] | 7.1% | 6.8% | -1.8%[59 µM]
O=C(N/N=C/c1ccc([N+](=O)[O-])cc1)c1cc(C2CC2)[nH]n1 | -0.8% | 40.1% | -19.4% | -11.0% | 79.4µM*
COc1ccc(Br)cc1CNc1ccccc1 | 4.0% | ? | 50.1µM* | 17.8µM* | 22.4µM*
CCN(CC)S(=O)(=O)c1ccc(C(=O)Nc2nnc(-c3ccco3)o2)cc1 | 3.3% | 17.0% | . | -20.7% | -32.7%
COc1ccc(S(=O)(=O)NCC(c2ccco2)N2CCN(c3ccc(F)cc3)CC2)cc1 (centres undefined) | 3.9% | 18.4% | ? | ? | ?
Cc1cc(OCCN2CCOCC2)ccc1C(C)C | 6.4% | ? | 50.1µM* | 14.1µM* | -50.8%[2.33 µM]
CCc1nc2oc3ccccc3c(=O)c2c(=O)n1-c1ccccc1 | 1.0% | 28.5% | -1.8% | -10.4% | -11.0%[2.33 µM]
COc1cc(C2c3c(-c4ccccc4O)n[nH]c3C(=O)N2Cc2ccco2)cc(OC)c1OC (centres undefined) | 4.6% | 36.1% | -15.2% | -9.6% | .
O=c1c(-c2ccc(O)cc2O)coc2cc(O)cc(O)c12 | 15.1% | 32.0% | -21.2% | -11.6% | 0.3%[12.7 µM]
Cc1cccc(-n2c3c(cc(-c4nc(-c5ccc(Cl)cc5)cs4)c2=O)C(=O)CC(C)(C)C3)c1 | -1.8% | 17.0% | 14.9% | 14.7% | -5.7%[59 µM]
O=C(c1cccc(Cl)c1)N1CCN(C2CCCCC2)CC1 | 1.8% | ? | ? | 7.94µM* | .
SMILES | GLS inh | HP1b binding inh | BAZ2B inh | JMJD2A Tudor inh | G9a inh
COc1ccc(N2CCN(C(=O)c3cnn(-c4ccc(OC)cc4)c3C3CCN(C(=O)OC(C)(C)C)CC3)CC2)cc1 | 12.6% | 15.0% | -12.5%[57.1 µM] | -35.6% | 14.1µM*
COC(=O)/C=C/c1ccccc1S(=O)(=O)N(Cc1ccccc1)Cc1ccco1 | -4.8% | 21.8% | 50.1µM* | 56.2µM*! | 8.8%[12.7 µM]
Cc1nc2sccn2c(=O)c1S(=O)(=O)Nc1cc(C(F)(F)F)ccc1Cl | -4.4% | 14.2% | -7.5% | -10.6% | -0.4%[59 µM]
Cc1oc2ncn(CC(C)C)c(=O)c2c1C(=O)N1CCN(c2cccc(C(F)(F)F)c2)CC1 | 1.6% | 22.5% | 4.2%[57.1 µM] | -12.6% | -20.9%[59 µM]
O=[N+]([O-])c1ccc(CN2CC(N3CCC(Cc4ccccc4)CC3)CS2(=O)=O)cc1 (centres undefined) | 0.0% | . | . | . | .
O=C(NCCCN1CCOCC1)c1coc2ccccc2c1=O | 5.6% | 36.8% | . | 1.4% | 11.8%[59 µM]
O=C(Nc1ccccc1)c1ccc2nc(-c3ccco3)c(-c3ccco3)nc2c1 | -18.3% | ? | -34.4% | 50.1µM* | ?
O=C(NCc1cc(Cl)cc(Cl)c1)c1ccc2nc([C@@H]3O[C@H](CO)[C@@H](O)[C@H]3O)[nH]c2c1 | 7.5% | . | . | . | .
CN1CCN(C(=S)NC(=O)/C=C/c2ccccc2Cl)CC1 | 9.1% | 14.5% | -30.7% | -24.1% | 44.7µM*
COCCN(CCOC)c1ncc(Cl)c(C(=O)c2c(C)cc3ccccn23)n1 | 4.6% | -5.9% | -3.8% | -19.6% | 39.8µM*
CCOC(=O)c1[nH]c(C)c(/C(O)=C2\C(=O)C(=O)N(CCCN(CC)CC)C2c2cccnc2)c1C (centres undefined) | -5.4% | 60.6% | . | -0.3% | .
O=C(NCc1n[nH]c(=S)n1-c1cccc(Cl)c1)c1cccs1 | -10.8% | ? | -4.2% | 20µM* | 20µM*
Fc1ccccc1N1CCN(Cc2cccnc2)CC1 | 3.6% | ? | 56.2µM* | 1.58µM* | 28.2µM*
Cc1ccc(S(=O)(=O)Nc2cc(C)c(O)cc2C)cc1 | -26.4% | 22.8% | -21.1% | -16.1% | 50.1µM*
CCCc1cc(N2CCN(c3cc(Cl)ccc3C)CC2)n2cnnc2n1 | 8.1% | 48.1% | -24.3% | -24.8% | 9.9%[59 µM]
Cc1ccccc1/C=C1\SC(=S)N(/N=C/c2cc([N+](=O)[O-])ccc2O)C1=O | 0.0% | -21.7% | 22.4µM* | ? | 44.7µM*
Cc1ccccc1NC(=O)/C(=C/c1ccco1)c1ccccc1 | -5.5% | 7.5% | ? | -17.3%[57.1 µM] | 31.6µM*
Cc1ccccc1C(=O)Nc1cc2c(cc1N1CCCCC1)n(C)c(=O)n2C | 21.3% | -28.4% | 25.1µM* | ? | 15.8µM*
O=C(c1cccc(F)c1)N1CCN(C2CCCCC2)CC1 | 26.2% | ? | 50.1µM* | 22.4µM* | 22.4µM*
Nc1nnc(N)c2ccccc12 | -5.5% | 6.1% | -2.2% | -18.7% | -4.2%
CCN1CCN(c2ccc(S(=O)(=O)N3CCOCC3)cc2NC(=O)C(C)Oc2ccc(Cl)cc2)CC1 (centres undefined) | 11.8% | 1.9% | -31.4% | -25.1% | 11.2µM*
COC(=O)Cc1[nH]n(-c2nc3ccccc3s2)c(=O)c1C(C)=Nc1ccc(Cl)cc1 | 10.5% | 7.4% | 25.1µM* | 22.4µM* | -121.1%[59 µM]
COc1ccc(-n2c(/C=C/c3cccc(C(F)(F)F)c3)nc3ccccc3c2=O)cc1Cl | -0.5% | 21.2% | 0.5% | -8.3% | 1.1%[59 µM]
CN1CCN(CCCNC(=O)Cn2c(-c3cccs3)cc3cc(Cl)ccc32)CC1 | 5.4% | -6.2% | -36.6% | -33.0% | ?

Screening data (PubChem BioAssay)
